Results filed as inconclusive are left out. The source made the active and inactive calls. Unless noted, the call rests on the fitted dose curve; in most records, active means well fitted curve in the direction sought with a large enough effect in the repeat runs; inconclusive means weak or mixed curves; inactive means no such curve, though single readings can be large; an effect the other way counts as inactive or inconclusive.
Assays:
[1] = A CellTox Green Cytotoxicity Assay to monitor cytotoxicity in HepG2 cells - 0 hour (AID 1224882); further: nearly all actives have a fitted effect of over 35% in size
Method in brief: (§1)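 HepG2, 600 cells/well premixed w/ CellTox Green; 5 h settle, 37 C/5% CO2; pintool cpd add (DMSO); 37 C, 40 h; fluorescence read at 0, 8, 16, 24, 32, 40 h.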

[2] = A CellTox Green Cytotoxicity Assay to monitor cytotoxicity in HepG2 cells - 32 hour (AID 1224883); further: nearly all actives have a fitted effect of over 50% in size; further: potency means the concentration at half of the fitted maximal effect
Method in brief: as §1

[3] = A CellTox Green Cytotoxicity Assay to monitor cytotoxicity in HEK293 cells - 8 hour (AID 1224884); further: nearly all actives have a fitted effect of over 35% in size
Method in brief: (§2)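 Read-out: fluorescence of a cell-impermeant cyanine dye staining DNA of dead cells, proportional to cytotoxicity. HEK293, 600 cells/well with reagent, compound (23 nL DMSO) added after 5 h; reads at 0, 8, 16, 24, 32, 40 h.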

[4] = qHTS RealTime-Glo MT Cell Viability Assay in HEK293 cells - 24 hour (AID 1224886); further: nearly all actives have a fitted effect of over 50% in size; further: potency means the concentration at half of the fitted maximal effect
Method in brief: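 Homogeneous bioluminescent viability format in HEK293 cells (600 cells/well). Following 5 h at 37 C/5% CO2, 23 nL compound was pintooled; the signal was measured repeatedly during 40 h incubation.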

[5] = qHTS RealTime-Glo MT Cell Viability Assay in HEK293 cells - 8 hour (AID 1224887); further: nearly all actives have a fitted effect of over 50% in size; further: potency means the concentration at half of the fitted maximal effect
Method in brief: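 Luminescence readout at each listed time point; HEK293, 600 cells/well, RealTime-Glo MT reagent added with cells; compounds pinned (23 nL in DMSO) after 5 h at 37 C; continuous culture at 37 C.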

[6] = A CellTox Green Cytotoxicity Assay to monitor cytotoxicity in HEK293 cells - 16 hour (AID 1224888); further: nearly all actives have a fitted effect of over 35% in size; further: potency means the concentration at half of the fitted maximal effect
Method in brief: as §2

[7] = A CellTox Green Cytotoxicity Assay to monitor cytotoxicity in HepG2 cells - 8 hour (AID 1224890); further: nearly all actives have a fitted effect of over 45% in size
Method in brief: as §1

[8] = qHTS assay to identify small molecule antagonists of the estrogen receptor alpha (ER-alpha) signaling pathway using the BG1 cell line in the presence of 0.1 nM 17-beta-estradiol - cell viability counter screen (AID 1259241); further: nearly all actives have a fitted effect of over 40% in size
Method in brief: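 Live-cell protease activity (CellTiter-Fluor fluorescence, 30 min) was read in the same wells after VM7Luc4E2 cells had been exposed to compounds with 0.1 nM 17beta-estradiol for 22 hr at 37C.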

[9] = qHTS assay to identify small molecule antagonists of the androgen receptor (AR) signaling pathway using the MDA cell line in the presence of 0.5 nM R1881 - cell viability counter screen (AID 1259242); further: nearly all actives have a fitted effect of over 45% in size; further: potency means the concentration at half of the fitted maximal effect
Method in brief: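 Live-cell protease fluorescence, CellTiter-Fluor, 30 min at 37C. Cells: MDA-kb2, 3,000/well, preincubated 5 hr. Compounds plus 0.5 nM R1881 final, 16 hr, 37C, 0% CO2.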

[10] = qHTS assay to identify small molecule HDAC inhibitors (AID 1259364); further: potency means the concentration at half of the fitted maximal effect;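 further: wild-type HCT-116 cells with endogenous class I/II HDAC activity; nearly all actives have a fitted effect of over 45% in size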
Method in brief: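 HCT-116 (wild type), 1,500 cells/well, overnight; compound 2 hr 37C 5% CO2; HDAC-Glo I/II reagent 30 min RT; luminescence readout.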

[11] = qHTS assay to identify small molecule agonists of the sonic hedgehog signaling (Shh) pathway (AID 1259368; calls by dose curve; further: nearly all actives have a fitted effect of over 15% in size; further: potency means the concentration at half of the fitted maximal effect)
Method in brief: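 Read-out: firefly luciferase luminescence from a Gli1 response element reporter stably integrated in NIH/3T3-derived 3T3Gli1-Luc cells, measured 30 min at room temperature after reagent addition. Compound exposure lasted 24 hr at 37 C, 5% CO2.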

[12] = qHTS RealTime-Glo MT Cell Viability Assay in HepG2 cells - 16 hour (AID 1224885); further: nearly all actives have a fitted effect of over 50% in size
Method in brief: (§3)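 Cell number in HepG2 cultures estimated from NanoLuc luminescence generated by metabolic reduction of a prosubstrate by living cells. The homogeneous, nonlytic format allowed repeated reads at 0, 8, 16, 24, 32 and 40 h of compound exposure.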

[13] = qHTS RealTime-Glo MT Cell Viability Assay in HepG2 cells - 0 hour (AID 1224889); further: nearly all actives have a fitted effect of over 50% in size
Method in brief: as §3

[14] = qHTS assay to identify small molecule HDAC inhibitors - cell viability counter screen (AID 1259365)
Method in brief: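 HCT-116 (wild type), 1,500 cells/well, overnight 37C/5% CO2; compound in DMSO 2hr; CellTiter-Glo 30min RT; luminescence read.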

[15] = qHTS assay to identify small molecule agonists of the sonic hedgehog signaling (Shh) pathway - cell viability counter screen (AID 1259366); further: nearly all actives have a fitted effect of over 50% in size; further: potency means the concentration at half of the fitted maximal effect
Method in brief: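 CellTiter-Fluor fluorescence read-out, 1 hr at 37C, added after 23hr compound exposure. Cells: 3T3 Gli1-Luc, an NIH/3T3 clone with stably integrated Gli1-Luc reporter, plated 4hr before compound.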

[16] = molecular target: Estrogen receptor (Homo sapiens) (UniProt P03372); experiment: qHTS assay to identify small molecule antagonists of the estrogen receptor alpha (ER-alpha) signaling pathway using the BG1 cell line in the presence of 0.1 nM 17-beta-estradiol (AID 1259244); further: nearly all actives have a fitted effect of over 50% in size; further: potency means the concentration at half of the fitted maximal effect
Estrogen receptor (Homo sapiens), sequence (P03372 whole entry, looked up): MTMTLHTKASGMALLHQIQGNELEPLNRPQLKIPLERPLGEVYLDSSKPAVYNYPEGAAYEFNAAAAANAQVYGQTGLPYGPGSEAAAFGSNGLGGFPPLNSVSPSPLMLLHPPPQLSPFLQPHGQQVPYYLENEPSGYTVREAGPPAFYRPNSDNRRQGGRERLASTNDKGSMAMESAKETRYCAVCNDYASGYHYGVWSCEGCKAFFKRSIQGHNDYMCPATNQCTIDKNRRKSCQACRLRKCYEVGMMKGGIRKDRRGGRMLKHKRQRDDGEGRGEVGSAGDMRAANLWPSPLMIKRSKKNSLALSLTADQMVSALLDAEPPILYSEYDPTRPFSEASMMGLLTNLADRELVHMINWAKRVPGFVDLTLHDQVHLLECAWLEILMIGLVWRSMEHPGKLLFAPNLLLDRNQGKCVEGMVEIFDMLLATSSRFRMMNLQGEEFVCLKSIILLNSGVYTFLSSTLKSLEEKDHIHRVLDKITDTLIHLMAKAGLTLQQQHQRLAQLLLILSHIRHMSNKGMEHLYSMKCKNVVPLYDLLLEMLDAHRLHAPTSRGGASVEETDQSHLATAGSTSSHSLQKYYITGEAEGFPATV
Method in brief: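 Luminescence after ONE-Glo (30 min, room temperature) measured ERE-luciferase activity in VM7Luc4E2 cells treated 22 h with compound and 0.1 nM final 17beta-estradiol as stimulator.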

[17] = qHTS assay to identify small molecule phospholipidosis (PLD) inducers (AID 1259344; active means well fitted curve in the direction sought with a large enough effect; an effect the other way counts as inactive or inconclusive)
Method in brief: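 Accumulated phospholipid, stained red by LipidTOX during 24 h compound treatment of HepG2 cells at 37 C, is quantified from images as pit number and intensity, normalised per cell using Hoechst-stained nuclei.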

[18] = qHTS assay to identify small molecule antagonists of the sonic hedgehog signaling (Shh) pathway - cell viability counter screen (AID 1259367); further: nearly all actives have a fitted effect of over 55% in size; further: potency means the concentration at half of the fitted maximal effect
Method in brief: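 CellTiter-Fluor signal in conditioned medium-stimulated 3T3 Gli1-Luc cells, 23 hr compound exposure, 37C.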

[19] = molecular target: Androgen receptor (Homo sapiens) (UniProt P10275); experiment: qHTS assay to identify small molecule antagonists of the androgen receptor (AR) signaling pathway using the MDA cell line in the presence of 0.5 nM R1881 (AID 1259243); further: nearly all actives have a fitted effect of over 50% in size; further: potency means the concentration at half of the fitted maximal effect
Androgen receptor (Homo sapiens), sequence (P10275 whole entry, looked up): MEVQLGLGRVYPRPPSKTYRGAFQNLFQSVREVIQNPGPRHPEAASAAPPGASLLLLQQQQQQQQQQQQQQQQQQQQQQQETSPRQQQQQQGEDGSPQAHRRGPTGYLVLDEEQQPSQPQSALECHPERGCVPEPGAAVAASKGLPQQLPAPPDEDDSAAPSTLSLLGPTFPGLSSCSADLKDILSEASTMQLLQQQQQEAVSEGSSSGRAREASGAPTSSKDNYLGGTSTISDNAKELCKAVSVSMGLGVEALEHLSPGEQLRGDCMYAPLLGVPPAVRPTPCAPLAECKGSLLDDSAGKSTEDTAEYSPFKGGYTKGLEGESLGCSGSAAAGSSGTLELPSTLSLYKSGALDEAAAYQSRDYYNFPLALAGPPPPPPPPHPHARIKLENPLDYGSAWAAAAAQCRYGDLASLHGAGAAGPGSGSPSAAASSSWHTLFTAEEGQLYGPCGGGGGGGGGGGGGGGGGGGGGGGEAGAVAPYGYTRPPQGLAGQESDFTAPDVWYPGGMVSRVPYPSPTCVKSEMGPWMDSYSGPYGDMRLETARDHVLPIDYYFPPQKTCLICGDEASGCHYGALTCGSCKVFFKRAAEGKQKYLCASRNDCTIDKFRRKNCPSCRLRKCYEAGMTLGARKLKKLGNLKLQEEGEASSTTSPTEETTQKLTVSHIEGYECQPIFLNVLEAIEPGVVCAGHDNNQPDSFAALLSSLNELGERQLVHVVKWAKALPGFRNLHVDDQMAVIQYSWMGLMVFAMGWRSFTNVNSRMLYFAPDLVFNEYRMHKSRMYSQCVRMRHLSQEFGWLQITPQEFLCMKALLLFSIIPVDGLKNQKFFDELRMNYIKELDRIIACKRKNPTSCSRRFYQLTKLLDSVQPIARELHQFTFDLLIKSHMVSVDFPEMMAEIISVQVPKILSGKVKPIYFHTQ
Method in brief: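 MDA-kb2, MMTV-luc (AR/GR elements); 3,000 cells/well; cpd + 0.5 nM R1881 final; 16 hr 37C, 0% CO2; ONE-Glo 30 min RT; luminescence.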

Measured: Potency

CCOC(=O)c1ccc(C2CCC(NC[C@H](O)COc3ccc(O)c(NS(C)(=O)=O)c3)CC2)cc1 (stereo partly specified)
inactive: [1] | [3] | [6] | [7] | [8] | [9] | [10] | [11]
active: [2] 45.2 µM | [4] 20.2 µM | [5] 20.2 µM

Sc1nc2ccccc2s1
not listed: [2] | [6] | [10] | [11] | [16] | [17] | [18] | [19]
inactive: all other assays above

CCCCCCCCCCC[C@@H](C[C@@H]1OC(=O)[C@H]1CCCCCC)OC(=O)[C@H](CC(C)C)NC=O
active: [2] 16.9 µM | [4] 8.49 µM
not listed: [3] | [5] | [14] | [18] | [19]
inactive: all other assays above

C/C=C/C=C/COC(=O)C(C)C
active: [2] 38.9 µM
not listed: [4] | [5] | [13] | [16] | [17] | [18] | [19]
inactive: all other assays above

c1cnccn1
not listed: [3] | [14] | [17] | [19]
inactive: all other assays above

OC1CCCc2ccccc21 (stereo unspecified)
not listed: [12] | [17] | [19]
inactive: all other assays above

CCCCCCOC(=O)C(C)CC (stereo unspecified)
not listed: [3] | [13] | [17]
inactive: all other assays above

C[Si](Cl)(c1ccccc1)c1ccccc1
not listed: [4] | [5] | [17] | [19]
inactive: all other assays above

C#C[C@]1(O)CC[C@H]2[C@@H]3[C@H](C)CC4=C(CCC(=O)C4)[C@H]3CC[C@@]21C
not listed: [12] | [19]
inactive: all other assays above

COc1c(C)c2c(c(O)c1C/C=C(\C)CCC(=O)OCCN1CCOCC1)C(=O)OC2
not listed: [3]
inactive: all other assays above

COc1ccc2cc1Oc1ccc(cc1)C[C@H]1c3c(cc4c(c3Oc3cc5c(cc3OC)CCN(C)[C@@H]5C2)OCO4)CCN1C
active: [2] 23.9 µM | [9] 21.1 µM | [15] 11.9 µM | [18] 15 µM
inactive: [1] | [3] | [7] | [10] | [14] | [11]

CC(N=C(NC#N)Nc1ccncc1)C(C)(C)C (stereo unspecified)
not listed: [12] | [14] | [16] | [19]
inactive: all other assays above

O=C(O)CCN(C1(C(=O)NO)CCCC1)S(=O)(=O)c1ccc(Oc2ccc(F)cc2)cc1
not listed: [3] | [15] | [16] | [17] | [18] | [19]
inactive: all other assays above

Fc1ccc(C(c2ccc(F)cc2)N2CCNCC2)cc1
not listed: [2] | [15] | [17] | [18] | [19]
inactive: all other assays above

Cc1ccc(O)c(O)c1
inactive: [1] | [2] | [12] | [13] | [7] | [9] | [10]
active: [15] 21.1 µM | [18] 21.1 µM

OCCN1CCN(CCCN2c3ccccc3Sc3ccc(C(F)(F)F)cc32)CC1
active: [2] 26.8 µM | [4] 23.9 µM | [6] 26.8 µM | [15] 23.7 µM
not listed: [5] | [7] | [9] | [12] | [17] | [19]
inactive: all other assays above

Cc1cc(C(C)(C)C)c(O)c(C)c1Cn1c(=O)n(Cc2c(C)cc(C(C)(C)C)c(O)c2C)c(=O)n(Cc2c(C)cc(C(C)(C)C)c(O)c2C)c1=O
not listed: [4] | [5] | [12] | [17] | [19]
inactive: all other assays above

COc1ccc(NC(=O)CC(C)=O)cc1
not listed: [3] | [6] | [10] | [11] | [16] | [17] | [19]
inactive: all other assays above

COc1cc(/C=C/c2ccccc2)oc(=O)c1
active: [10] 11.2 µM | [11] 2.52 µM
not listed: [3] | [4] | [17] | [19]
inactive: all other assays above

CCCc1ccc(OCC(=O)N2CCN(C(=O)COc3ccc(CCC)cc3OC)CC2)c(OC)c1
active: [2] 23.9 µM | [4] 9.52 µM | [5] 9.52 µM | [19] 26.6 µM | [16] 29.8 µM
not listed: [3] | [12] | [17] | [18]
inactive: all other assays above

O=c1oc2cc(O)ccc2c2oc3cc(O)ccc3c12
inactive: [1] | [2] | [3] | [6] | [7] | [8] | [9] | [18]
active: [4] 21 µM | [5] 16.7 µM | [10] 9.29 µM

O=c1c(O)c(-c2ccc(O)cc2O)oc2cc(O)cc(O)c12
active: [18] 45.7 µM
not listed: [2] | [10] | [13] | [17] | [19]
inactive: all other assays above

O=C(c1ccc(O)c(O)c1)c1ccc(O)cc1O
active: [16] 61 µM | [10] 24.3 µM
inactive: [1] | [3] | [12] | [5] | [7] | [8] | [9] | [11]

O=c1[nH]c2ccccc2n1CCCN1CCN(C(c2ccccc2)c2ccccc2)CC1
inactive: [1] | [3] | [6] | [8] | [9] | [10] | [14] | [11]
active: [2] 23.9 µM | [4] 19 µM | [5] 21.3 µM

COc1cccc(OC)c1C(=O)O
not listed: [3] | [6] | [13] | [16] | [17] | [19]
inactive: all other assays above

CCC(C)n1ncn(-c2ccc(N3CCN(c4ccc(OC[C@H]5CO[C@](Cn6cncn6)(c6ccc(Cl)cc6Cl)O5)cc4)CC3)cc2)c1=O (stereo partly specified)
not listed: [3] | [4] | [5] | [12] | [16] | [17] | [19]
inactive: all other assays above

CN(C)[C@@H](CCOc1cccc2ccccc12)c1ccccc1
inactive: [1] | [3] | [13] | [8] | [16] | [10] | [14] | [11]
active: [19] 26.6 µM

CCCCCCCCCCCCOC(=O)c1ccc(O)cc1
not listed: [4] | [5] | [8] | [16] | [17] | [19]
inactive: all other assays above

CCC(=O)C(=O)CC
not listed: [3] | [4] | [11] | [14] | [16] | [17] | [19]
inactive: all other assays above

CCCCCC(C)OC(=O)COc1ccc(Cl)c2cccnc12 (stereo unspecified)
not listed: [2] | [3] | [4] | [5] | [12] | [16] | [17] | [19]
inactive: all other assays above

— PubChem BioAssay (Tox21)
